Experimental data taken from PubChem BioAssay AID1159580 (chemical genetic matrix, 2015).
Screen size: about 5,500 compounds; about 2,000 (36%) were called active. About 18% were inconclusive and are not listed. Cut-off read from the data, not from the text of the source: active = normalized growth mostly below about 0.91 (no sharp cut-off); inconclusive = no clear call, values can overlap the other calls; inactive = mostly above about 0.92. The list shows a part of the results.

Assay: chemical genetic growth profiling, strain panel (AID 1159580);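 note: tested at 20 µM; growth read once vehicle control cultures reached saturation at 30 °C; 1 = growth at the plate median or of vehicle wells; lower values mean less growth of the strain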
Settings: growth OD

Measured: normalized growth

Oc1c(Cl)cc(Cl)c2cccnc12
active: S. cerevisiae deletion strains, locus YJR066W, strain TOR1, hits give low values -0.00116 | S. cerevisiae deletion strains, locus YJR075W, strain HOC1, hits give low values 0.0672 | S. cerevisiae deletion strains, locus YKL009W, strain mrt4, hits give low values 0.092 | S. cerevisiae deletion strains, locus YKL068W, hits give low values 0.0598 | S. cerevisiae deletion strains, locus YKL085W, strain MDH1 (second series), hits give low values 0.057 | S. cerevisiae deletion strains, locus YKL085W, strain MDH1, hits give low values 0.057 | S. cerevisiae deletion strains, locus YKL160W, strain elf1, hits give low values 0.067 | S. cerevisiae deletion strains, locus YKL190W, strain CNB1, hits give low values 0.0458 | S. cerevisiae deletion strains, locus YKR001C, strain vps1, hits give low values 0.0676 | S. cerevisiae deletion strains, locus YKR026C, strain gcn3, hits give low values 0.0676 | S. cerevisiae deletion strains, locus YKR091W, strain srl3, hits give low values 0.0658 | S. cerevisiae deletion strains, locus YLL001W, strain dnm1, hits give low values 0.0628 | S. cerevisiae deletion strains, locus YLL026W, hits give low values 0.0652 | S. cerevisiae deletion strains, locus YLL041C, strain sdh2, hits give low values 0.0595 | S. cerevisiae deletion strains, locus YLR027C, strain aat2, hits give low values 0.0596 | S. cerevisiae deletion strains, locus YLR039C, strain RIC1, hits give low values 0.0746 | S. cerevisiae deletion strains, locus YLR058C, strain SHM2, hits give low values 0.0468 | S. cerevisiae deletion strains, locus YLR102C, strain apc9, hits give low values 0.0634 | S. cerevisiae deletion strains, locus YLR113W, strain HOG1, hits give low values 0.152 | S. cerevisiae deletion strains, locus YLR221C, strain rsa3, hits give low values 0.0659 | S. cerevisiae deletion strains, locus YLR258W, strain gsy2, hits give low values 0.0626 | S. cerevisiae deletion strains, locus YLR262C, strain YPT6 (second series), hits give low values 0.0862 | S. cerevisiae deletion strains, locus YLR262C, strain YPT6, hits give low values 0.0908 | S. cerevisiae deletion strains, locus YLR268W, strain sec22, hits give low values 0.0715 | S. cerevisiae deletion strains, locus YLR320W, strain mms22, hits give low values 0.0895 | S. cerevisiae deletion strains, locus YLR330W, strain CHS5, hits give low values 0.0519 | S. cerevisiae deletion strains, locus YLR342W, strain FKS1 (second series), hits give low values 0.0706 | S. cerevisiae deletion strains, locus YLR342W, strain FKS1, hits give low values 0.068 | S. cerevisiae deletion strains, locus YLR357W, strain rsc2, hits give low values 0.116 | S. cerevisiae deletion strains, locus YLR370C, strain arc18, hits give low values 0.0682 | S. cerevisiae deletion strains, locus YLR371W, strain rom2, hits give low values 0.0693 | S. cerevisiae deletion strains, locus YLR384C, strain iki3, hits give low values 0.0654 | S. cerevisiae deletion strains, locus YLR418C, strain cdc73, hits give low values 0.106 | S. cerevisiae deletion strains, locus YML016C, strain PPZ1, hits give low values 0.0467 | S. cerevisiae deletion strains, locus YML032C, strain rad52, hits give low values 0.0695 | S. cerevisiae deletion strains, locus YML120C, strain ndi1, hits give low values 0.0608 | S. cerevisiae deletion strains, locus YML124C, strain tub3, hits give low values 0.0633 | S. cerevisiae deletion strains, locus YMR058W, strain fet3, hits give low values 0.0638 | S. cerevisiae deletion strains, locus YMR078C, strain ctf18, hits give low values 0.0725 | S. cerevisiae deletion strains, locus YMR125W, strain sto1, hits give low values 0.0693 | S. cerevisiae deletion strains, locus YMR129W, hits give low values 0.0704 | S. cerevisiae deletion strains, locus YMR205C, strain PFK2, hits give low values 0.087 | S. cerevisiae deletion strains, locus YMR223W, strain ubp8, hits give low values 0.0733 | S. cerevisiae deletion strains, locus YMR231W, strain pep5, hits give low values 0.0731 | S. cerevisiae deletion strains, locus YMR263W, strain SAP30, hits give low values 0.057 | S. cerevisiae deletion strains, locus YMR307W, strain GAS1, hits give low values 0.101 | S. cerevisiae deletion strains, locus YNL067W, strain RPL9B, hits give low values 0.0516 | S. cerevisiae deletion strains, locus YNL071W, strain lat1, hits give low values 0.0698 | S. cerevisiae deletion strains, locus YNL128W, strain TEP1, hits give low values 0.0643 | S. cerevisiae deletion strains, locus YNL153C, strain GIM3, hits give low values 0.0512 | S. cerevisiae deletion strains, locus YNL183C, strain NPR1, hits give low values -0.00339 | S. cerevisiae deletion strains, locus YNL209W, strain ssb2, hits give low values 0.0648 | S. cerevisiae deletion strains, locus YNL233W, strain BNI4, hits give low values 0.0545 | S. cerevisiae deletion strains, locus YNL248C, strain rpa49, hits give low values 0.0607 | S. cerevisiae deletion strains, locus YNL250W, strain rad50, hits give low values 0.0707 | S. cerevisiae deletion strains, locus YNL271C, strain bni1, hits give low values 0.0672 | S. cerevisiae deletion strains, locus YNL298W, strain CLA4, hits give low values 0.0667 | S. cerevisiae deletion strains, locus YNL307C, strain MCK1, hits give low values 0.0744 | S. cerevisiae deletion strains, locus YNL322C, strain KRE1 (second series), hits give low values 0.0728 | S. cerevisiae deletion strains, locus YNL322C, strain KRE1, hits give low values 0.0468 | S. cerevisiae deletion strains, locus YNR049C, strain mso1, hits give low values 0.0631 | S. cerevisiae deletion strains, locus YNR052C, strain pop2, hits give low values 0.0629 | S. cerevisiae deletion strains, locus YOL006C, strain TOP1, hits give low values 0.108 | S. cerevisiae deletion strains, locus YOL147C, strain pex11, hits give low values 0.0586 | S. cerevisiae deletion strains, locus YOR001W, strain rrp6, hits give low values 0.072 | S. cerevisiae deletion strains, locus YOR061W, strain CKA2, hits give low values 0.045 | S. cerevisiae deletion strains, locus YOR069W, strain VPS5, hits give low values 0.046 | S. cerevisiae deletion strains, locus YOR070C, strain gyp1, hits give low values 0.0611 | S. cerevisiae deletion strains, locus YOR080W, strain dia2, hits give low values 0.0794 | S. cerevisiae deletion strains, locus YOR083W, strain WHI5, hits give low values 0.0648 | S. cerevisiae deletion strains, locus YOR106W, strain vam3, hits give low values 0.0647 | S. cerevisiae deletion strains, locus YOR136W, strain idh2, hits give low values 0.0779 | S. cerevisiae deletion strains, locus YOR144C, strain elg1, hits give low values 0.0585 | S. cerevisiae deletion strains, locus YOR184W, strain ser1, hits give low values 0.0845 | S. cerevisiae deletion strains, locus YOR231W, strain MKK1, hits give low values 0.105 | S. cerevisiae deletion strains, locus YOR265W, strain rbl2, hits give low values 0.0654 | S. cerevisiae deletion strains, locus YOR270C, strain vph1, hits give low values 0.0804 | S. cerevisiae deletion strains, locus YOR290C, strain snf2, hits give low values 0.062 | S. cerevisiae deletion strains, locus YOR316C, strain cot1, hits give low values 0.0632 | S. cerevisiae deletion strains, locus YPL051W, strain arl3, hits give low values 0.0645 | S. cerevisiae deletion strains, locus YPL055C, strain LGE1, hits give low values 0.0675 | S. cerevisiae deletion strains, locus YPL078C, strain atp4, hits give low values 0.0648 | S. cerevisiae deletion strains, locus YPL106C, strain sse1, hits give low values 0.0892 | S. cerevisiae deletion strains, locus YPL240C, strain hsp82, hits give low values 0.0586 | S. cerevisiae deletion strains, locus YPL241C, strain CIN2, hits give low values 0.0475 | S. cerevisiae deletion strains, locus YPL256C, strain CLN2, hits give low values 0.126 | S. cerevisiae deletion strains, locus YPR119W, strain clb2, hits give low values 0.0705 | S. cerevisiae deletion strains, locus YPR141C, strain kar3, hits give low values 0.0755 | S. cerevisiae deletion strains, locus YPR163C, strain tif3, hits give low values 0.074 | S. cerevisiae deletion strains, locus YPR167C, strain met16, hits give low values 0.0659 | S. cerevisiae deletion strains, strain wtn01, hits give low values 0.0707 | S. cerevisiae strains, strain wild type, hits give low values 0.0471
